{
  "source": "PubChem BioAssay (NCATS)",
  "note": "Values without a mark were called inactive. Active and inactive are the calls of the source. The call rests on the fitted dose curve; in most records, active means well fitted activation curve with a large enough effect; inconclusive means small, poorly fitted or top-dose-only effect; inactive means flat fitted curve, though single readings scatter. Potency means the concentration at half of the fitted maximal effect.",
  "data": [
    {"assay": "Cellular Toxicity (caspase-3) Mesangial (AID 660);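 further: combined caspase 3 and 7 activity read by Caspase-Glo luminescence; cells exposed to compound for 16 h before the caspase read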", "conditions": "mesangial cells; Potency: caspase-3 activation; series mostly up to 91.7 µM; caspase-3 activation: at the top concentration", "excerpt": "NIH Chemical Genomics Center [NCGC]\nNIH Molecular Libraries Screening Centers Network [MLSCN]\nNational Institutes of Environmental Health Sciences [NIEHS]\nNational Toxicology Program [NTP]\nWe have developed a 1536-well cell-based assay for quantitative high throughput screening (qHTS) against a number of cell lines to determine in vitro caspase 3/7 of small molecules. This particular assay uses the mesangial cell line which is derived from normal human renal glomeruli.\nNCGC Assay Protocol Summary:\nThe Caspase-Glo 3/7 assay (Promega) is a homogeneous method to measure caspase-3 and caspase-7 activities in cultured cells. The quantitation of caspase 3/7 activity is based on the cleavage of a peptide-aminoluciferin substrate. After caspase cleaves the substrate the free aminoluciferin is liberated and serves as the substrate of luciferase, which generates the light. The luminescent signal is proportional to amount of caspase 3/7 activity present.\nUsing the Caspase-Glo 3/7 assay, the amount of caspase 3/7 activity was measured in the mesangial cell line with complete culture medium following compound treatment for 16 hours. The assay was performed in opaque white 1536-well plates. In the screen, tamoxifen and doxorubicin were used as positive controls. Library compounds were measured for their ability to cause the activation of caspase 3/7 in the cell line, as reflected by an increase in luminescence signal, in a concentration-dependent manner. Data were normalized to the controls for basal activity (DMSO only) and 100% stimulation (100 uM tamoxifen). AC50 values were determined from concentration-response data modeled with the standard Hill equation.\nqHTS protocol for caspase 3/7 assay in mesangial cell line\n[Step] [Parameter] [Value] [Description]\n1. Reagent; 5 uL; 1000 mesangial cells/well\n2. Time; 5 hr; 37 °C incubation\n4. Controls; 23 nL; Tamoxifen 0.23 uM to 100 uM & doxorubicin 7.0 pM to 100 uM\n5. Time; 16 hr; 37 °C incubation\n6. Reagent; 5 uL; Caspase-Glo 3/7 reagent\n7. Time; 20 min; Room Temperature\n8. Detection; Luminescence; Viewlux plate reader\nKeywords: caspase 3/7, apoptosis, mesangial cell line, luminescence, NTPHTS, NTPHTS_NCGC, NIEHS, EPA, DSSTox, MLSMR, MLSCN, NIH Roadmap, qHTS, NCGC", "units": {"caspase-3 activation": "%"}, "values": [
      {"smiles": "CC(C)NCC(O)COc1cccc2ccccc12", "note": "(centres undefined)", "caspase-3 activation": 0.401},
      {"smiles": "CN(C)c1ccc(C(=C2C=CC(=[N+](C)C)C=C2)c2ccccc2)cc1", "Potency": "1260 nM (active)"},
      {"smiles": "Oc1ccccc1O", "caspase-3 activation": 1.3},
      {"smiles": "c1ccc2sc(SSc3nc4ccccc4s3)nc2c1", "caspase-3 activation": 4.93},
      {"smiles": "Nc1ccc(O)c(C(=O)O)c1", "caspase-3 activation": 0.0954},
      {"smiles": "CN(C)CCC(c1ccc(Cl)cc1)c1ccccn1", "note": "(centres undefined)", "caspase-3 activation": -0.481},
      {"smiles": "Nc1ccc(O)c([N+](=O)[O-])c1", "caspase-3 activation": 0.289},
      {"smiles": "O=C(O)c1cc(O)c(O)c(O)c1", "caspase-3 activation": -0.617},
      {"smiles": "CCCOC(=O)c1ccc(O)cc1", "Potency": "inactive"},
      {"smiles": "CCCCCCCCCCCCCCCCCC(=O)O", "caspase-3 activation": 0.0688},
      {"smiles": "N=C1N=C(N)c2cc3ccccc3cc21", "caspase-3 activation": 17.8},
      {"smiles": "S=c1[nH]c2ccccc2s1", "caspase-3 activation": -0.0652},
      {"smiles": "NCCO", "caspase-3 activation": -0.619},
      {"smiles": "C#C[C@]1(O)CC[C@H]2[C@@H]3CCc4cc(O)ccc4[C@H]3CC[C@@]21C", "caspase-3 activation": 2.34},
      {"smiles": "O=C(O)/C=C\\C(=O)O", "caspase-3 activation": 1.68},
      {"smiles": "c1cnc2c(c1)ccc1cccnc12", "caspase-3 activation": -1.68},
      {"smiles": "CN1CCC[C@H]1c1cccnc1", "caspase-3 activation": -0.452},
      {"smiles": "CN(C)c1ccc(N=NS(=O)(=O)O)cc1", "caspase-3 activation": -0.326},
      {"smiles": "Nc1ccc([N+](=O)[O-])cc1O", "caspase-3 activation": -0.0023},
      {"smiles": "Nc1nc2ccc([N+](=O)[O-])cc2s1", "caspase-3 activation": -1.25},
      {"smiles": "CC1(C)S[C@@H]2[C@H](NC(=O)[C@H](N)c3ccccc3)C(=O)N2[C@H]1C(=O)O", "caspase-3 activation": 0.452},
      {"smiles": "O=C1CN(/N=C/c2ccc([N+](=O)[O-])o2)C(=O)N1", "caspase-3 activation": -0.623},
      {"smiles": "O=c1cc(-c2ccccc2)oc2ccccc12", "caspase-3 activation": -0.991},
      {"smiles": "COc1cc(CNC(=O)CCCC/C=C/C(C)C)ccc1O", "caspase-3 activation": 2.26}
    ]}
  ]
}
